Out of some 190,000 compounds screened, about 4,100 (2.2%) were called active.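 The calls were made as follows: active = thallium flux slope and its plate-corrected score both differing from the plate sample mean at a set confidence after two filtering rounds, in either direction; inactive = the rest.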 The sample as a whole holds a higher share of actives than the screen did.
Biological target: Solute carrier family 12 member 5 (Homo sapiens) (UniProt Q9H2X9)
Assay: KCC2 cotransporter modulators, thallium flux, primary screen, cell-based, HEK293 KCC2, FluoZin-2 fluorescence, MLSMR (AID 1456);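 also: slope of fluorescence scaled to starting intensity during 10 to 20 s after thallium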
Settings: KCC2 cells, thallium flux FluoZin-2 fluorescence; at 10 µM

Solute carrier family 12 member 5 (Homo sapiens), sequence (Q9H2X9 whole entry, looked up): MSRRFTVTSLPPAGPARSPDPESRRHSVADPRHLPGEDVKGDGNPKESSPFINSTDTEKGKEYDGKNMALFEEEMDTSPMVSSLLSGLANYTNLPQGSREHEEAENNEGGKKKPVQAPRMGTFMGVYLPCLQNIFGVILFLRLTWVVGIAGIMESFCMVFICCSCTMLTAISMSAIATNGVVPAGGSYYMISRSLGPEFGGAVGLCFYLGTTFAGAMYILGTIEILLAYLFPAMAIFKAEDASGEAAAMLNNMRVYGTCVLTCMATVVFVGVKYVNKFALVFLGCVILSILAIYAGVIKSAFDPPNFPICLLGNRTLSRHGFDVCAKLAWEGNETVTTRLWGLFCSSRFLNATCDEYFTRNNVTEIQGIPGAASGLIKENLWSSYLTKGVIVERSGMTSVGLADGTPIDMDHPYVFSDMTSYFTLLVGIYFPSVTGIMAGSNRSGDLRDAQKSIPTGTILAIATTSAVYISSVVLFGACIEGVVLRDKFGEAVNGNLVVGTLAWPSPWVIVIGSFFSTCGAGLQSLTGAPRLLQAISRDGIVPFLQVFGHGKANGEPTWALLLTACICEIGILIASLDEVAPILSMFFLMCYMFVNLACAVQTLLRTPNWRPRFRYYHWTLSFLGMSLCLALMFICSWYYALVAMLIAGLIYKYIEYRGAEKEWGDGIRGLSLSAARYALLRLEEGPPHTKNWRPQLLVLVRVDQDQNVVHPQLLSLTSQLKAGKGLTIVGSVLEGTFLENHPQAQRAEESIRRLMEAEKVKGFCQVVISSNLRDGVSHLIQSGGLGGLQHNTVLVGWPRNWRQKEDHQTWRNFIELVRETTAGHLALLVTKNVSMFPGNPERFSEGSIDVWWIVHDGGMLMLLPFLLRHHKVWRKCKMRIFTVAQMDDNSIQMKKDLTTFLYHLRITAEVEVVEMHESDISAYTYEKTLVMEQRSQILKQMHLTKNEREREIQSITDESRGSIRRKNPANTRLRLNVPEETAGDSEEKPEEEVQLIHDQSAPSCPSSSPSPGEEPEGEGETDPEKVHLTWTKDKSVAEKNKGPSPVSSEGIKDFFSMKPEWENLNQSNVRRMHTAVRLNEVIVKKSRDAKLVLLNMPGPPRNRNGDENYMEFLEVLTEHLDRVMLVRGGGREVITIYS

Compound	B-score of Tl+ flux slope (higher = more flux/activation; lower = inhibition)
CC(C)=NN1C(=O)c2ccccc2NC1(C)C	0.347 (inactive)
CC(C)(C)c1ccc(CCC2OCC(CN3CCOCC3)O2)cc1 (stereo not given)	0.742 (inactive)
CS(=O)(=O)N(CC(=O)N1CCN(c2ccc(F)cc2)CC1)C1CCCCC1	-3.33 (active)
COc1ccc(NC(=O)C(C)SCc2ccccc2)cc1 (stereo not given)	-0.536 (inactive)
COc1ccc(CC(=O)NCC(=O)N/N=C/c2cc(Br)ccc2OC)cc1	-1.94 (inactive)
S=c1[nH]nc(-c2ccco2)n1/N=C/c1ccccc1	4.67 (inactive)
Cc1cccc(CSc2nc3c(c(=O)n2C)SCC3)c1	-0.478 (inactive)
CCOC(=O)c1cc2cc(-c3c(C(=O)OCC)oc4cc(O)cc(O)c4c3=O)ccc2o1	-1.36 (inactive)
COC(=O)c1c(-c2cccs2)csc1NC(=O)CSc1ncnc2sc(C)c(C)c12	0.971 (inactive)
COc1cc(OC)cc(C(=O)NC(=S)N2CCN(c3ccc(C(F)(F)F)cc3[N+](=O)[O-])CC2)c1	6.75 (active)
Cc1oc(C(N)=O)cc1COc1ccc(C(N)=O)cc1	2.17 (active)
O=C(CNC(=O)c1ccc(-c2ccccc2)cc1)OCc1ccc(Cl)cc1	0.889 (inactive)
COc1ccc(Cl)cc1C(=O)NNC(=S)NC(=O)/C=C/c1ccco1	28.5 (active)
CCc1ccc(CCC(=O)Nc2ccc(S(N)(=O)=O)cc2)o1	1.49 (inactive)
CC(C)CNC(=O)COC(=O)/C=C/c1ccco1	0.238 (inactive)
N#Cc1c(-c2cccs2)nc(SCC(=O)c2ccc(Br)cc2)[nH]c1=O	-4.31 (inactive)
O=C(Nc1ccccc1)c1cc2ccccc2[nH]1	-1.8 (inactive)
Cc1cccc(NS(=O)(=O)c2ccc(C)c(C(N)=O)c2)c1	4.67 (active)
N#Cc1c(-c2ccc(Cl)cc2)c2c([nH]c1=S)CCCC2	13.8 (active)
CCOc1cccc(C(=O)Nc2nnc(-c3cccs3)s2)c1	-0.21 (inactive)
C/C(=N/NC(=O)CN1CCN(S(=O)(=O)c2ccc(Br)cc2)CC1)c1ccncc1	0.498 (inactive)
O=C(CS(=O)(=O)c1ccc(C(F)(F)F)cn1)NNC(=O)c1ccccc1	-0.101 (inactive)
Nc1ncc(-c2cc3ccccc3oc2=O)s1	-0.488 (inactive)
CC(C)Oc1ccc(CCC(=O)NNC(=S)NCc2ccccc2)cc1	-1.38 (inactive)
COc1cc(NC(=O)c2ccc(CNc3c(N4CCCC4)c(=O)c3=O)cc2)cc(OC)c1OC	0.127 (inactive)

Compound	B-score of Tl+ flux slope (higher = more flux/activation; lower = inhibition)
COc1ccc(NC(=O)c2cn(-c3ccccc3)nc2SC)cc1	-1.58 (inactive)
CC(=O)NC(=S)Nc1ccc(NC(=O)c2cccnc2)cc1	1.03 (inactive)
CC(C)(C)C(=O)NNC(=O)c1ccc(Oc2cc(Cl)cc(Cl)c2)o1	4.1 (inactive)
CCOC(=O)C1CCCN(C(=O)/C=C/c2ccc(OC)cc2)C1 (stereo not given)	-0.769 (inactive)
Cc1nc2cc(NC(=O)Nc3cccc(F)c3)ccc2n1C	0.703 (inactive)
COC(=O)c1sccc1NC(=O)CSc1ccccc1NS(=O)(=O)c1cc(Cl)ccc1Cl	18.4 (active)
Cc1ccc(NNC(=O)C2CCC2)cc1C	0.435 (inactive)
COc1ccccc1CNC(=O)Cn1c(=O)oc2cc(Cl)ccc21	0.172 (inactive)
Cc1ccc(OC(=O)c2c(C)nn(-c3ccccc3)c2C)cc1	0.00646 (inactive)
COc1cc2[nH]c(=S)n(Cc3ccc(F)cc3)c(=O)c2cc1OC	0.913 (inactive)
Fc1ccc2nc(-c3ccccc3)nc(SCc3nnc(-c4ccccc4)o3)c2c1	41.8 (active)
Nc1nnnn1/N=C/c1cc([N+](=O)[O-])ccc1O	-0.19 (inactive)
CC(C)(C)OC(=O)NCCCCCC(=O)N/N=C/c1coc2ccccc2c1=O	-2.19 (inactive)
COc1ccccc1OCC(=O)O/N=C(\N)c1ccccn1	0.265 (inactive)
O=C(NCc1cccnc1)C(=O)Nc1nc(-c2ccccc2)cs1	-0.384 (inactive)
CCn1c(O)c(N=NC2=NC(=O)CS2)c2cc(C)ccc21	8.24 (active)
Cc1nc(SCc2ccc(F)cc2)c([N+](=O)[O-])[nH]1	-4.77 (active)
O=C(C[n+]1cc(-c2ccc(Cl)c(Cl)c2)n2c1CCC2)c1cccs1	0.636 (inactive)
CC(Sc1nc2ccccc2c(=O)n1Cc1ccco1)C(=O)c1ccccc1 (stereo not given)	-0.121 (inactive)
CC(=O)c1sc(NC(=O)c2ccc(C)cc2)nc1C	0.0252 (inactive)
O=c1c2ccccc2nc2n1C1(CCCCC1)Cc1ccccc1-2	-0.241 (inactive)
O=C(NC1CCN(Cc2ccccc2)CC1)c1c(F)cccc1F	-1.12 (inactive)
Cc1ccc(-n2[nH]c(C)c(/C=N/N3C(=O)c4cccc5cccc(c45)C3=O)c2=O)cc1	41.4 (active)
S=c1[nH]nc(-c2ccco2)n1/N=C/c1ccc(Br)s1	12.6 (active)
CCOC(=O)C1CCN(c2c(Nc3cc(C)cc(C)c3)c(=O)c2=O)CC1	0.776 (inactive)

Compound	B-score of Tl+ flux slope (higher = more flux/activation; lower = inhibition)
CC(=O)NNc1cc(=O)c2c(=O)n(C)c(=O)n(C)c2[nH]1	6.19 (active)
N=c1c2c3c(sc2ncn1N)CCCC3	1.3 (inactive)
NS(=O)(=O)c1ccc(NC(=S)Nc2ccc(Br)c(Cl)c2)cc1	0.559 (inactive)
Cc1ccc(NC(=O)Nc2cc(-c3ccccc3)nn2C)cc1Cl	0.308 (inactive)
Cc1nnc(C)c2c(C)n(N)c(C)c12	0.198 (inactive)
COCCCNC(=O)CSc1nc2ccc(N3CCOCC3)cc2c(=O)n1CCc1ccccc1	2.34 (inactive)
Cc1ccc(Cn2c(NC(=O)c3ccco3)nc3ccccc32)cc1	1.11 (inactive)
c1ccc2c(c1)OCC(c1nn3cnnc3s1)O2 (stereo not given)	-0.604 (inactive)
Cc1ccc(-c2nc(C#N)c(NCCCn3ccnc3)o2)cc1	-0.3 (inactive)
Cc1cc(OCCCN2CCN(Cc3ccccc3)CC2)ccc1[N+](=O)[O-]	-0.489 (inactive)
Cn1c(SCC(=O)N2CCOCC2)nnc1-c1ccc2ncccc2c1	-0.0283 (inactive)
CC(CC(=O)N1CCN(c2ccccc2)CC1)c1ccccc1 (stereo not given)	-0.358 (inactive)
COc1ccc(/C=C/C(=O)c2ccc(OC)cc2O)cc1	-1.21 (inactive)
Cn1c(=O)c2c(nc(NCc3ccccc3)n2CC(N)=O)n(C)c1=O	0.178 (inactive)
COc1cc(C(F)(F)F)c(C(=O)N(C)c2ccc(Cl)cc2)cn1	0.047 (inactive)
Cc1cccc(C)c1NC(=O)CSc1nnc(-c2ccccc2)n1Cc1ccc2c(c1)OCO2	-0.0425 (inactive)
Cc1cc(-c2n[nH]c(=S)n2/N=C/c2ccco2)n[nH]1	-0.111 (inactive)
COc1cc(NC(=O)c2ccccc2NS(=O)(=O)c2ccc(Cl)s2)cc(OC)c1	-5.32 (active)
c1nnc2c3c4c(sc3ncn12)CCC4	-0.0315 (inactive)
O=C(Nc1cccc(S(=O)(=O)NC2=NCCC2)c1)C1CCCCC1	0.665 (inactive)
CCOC(=O)C1C(c2ccc(Cl)cc2)NC(=S)NC1(O)C(F)(F)F (stereo not given)	1.75 (inactive)
Fc1cc(F)c2nc(Nc3nc4c(F)cccc4s3)sc2c1	69.3 (active)
Cc1cc(NC(=O)CN2CCCC(C)C2)n(-c2nc3ccccc3s2)n1 (stereo not given)	0.312 (inactive)
Cc1cc(C(=O)NNC(=S)Nc2ccccc2C)cs1	4.58 (active)
Nc1ccc(N=Nc2ccccc2Cl)c(N)n1	-0.811 (inactive)

Compound	B-score of Tl+ flux slope (higher = more flux/activation; lower = inhibition)
O=C(CC1C(=O)NCCN1Cc1ccc(-c2ccccc2)cc1)NCC1CCOCC1 (stereo not given)	0.966 (inactive)
COc1ccc(C(=O)C2CCCN(C(=O)c3cnsn3)C2)c(C)c1 (stereo not given)	-0.0096 (inactive)
Cc1ccc(C)c(NC(=O)CCC(=O)NNC(=O)c2cccs2)c1	-1.3 (inactive)
CCNC(=O)CCc1nc(-c2ccc(C)cc2)no1	0.371 (inactive)
C=CCn1c(-c2ccc3[nH]c(C)c(C)c3c2)n[nH]c1=S	-0.00959 (inactive)
Cc1ccc(C2CC(c3cccc(C)c3)n3nc(N)nc3N2)cc1 (stereo not given)	1.35 (inactive)
Cc1ccc(NC(=O)/C(=C/c2ccc([N+](=O)[O-])cc2)NC(=O)c2ccccc2)cc1	-1.36 (inactive)
Oc1oc(-c2ccccc2Br)nc1/C=N/c1ccccn1	1.39 (inactive)
Cc1cc(C)n(-c2nc(SCC(=O)N3CCCC3)c3c4c(sc3n2)CCCC4)n1	0.509 (inactive)
COC(=O)[C@H](C)[C@H]1C[C@]1(C)[C@H](NC(=O)OCc1ccccc1)c1ccccc1	2.81 (inactive)
Cc1cc(Nc2ccc(Cl)cc2)nc(N2CCOCC2)n1	-1.05 (inactive)
Cc1cccc(NC(=O)c2ccc([N+](=O)[O-])o2)c1	-0.0536 (inactive)
O=C(CSc1nnnn1-c1ccc(O)cc1)N1N=C(c2ccc3ccccc3c2)CC1c1ccccc1 (stereo not given)	0.186 (inactive)
COc1ccc(/C=N/n2nnnc2N)cc1OC	0.513 (inactive)
Cc1ccc(/C=N\n2c(-c3ccccc3)n[nH]c2=S)s1	5.99 (active)
Cc1cc2c(=O)n(C)c(SCC(=O)c3cc4ccccc4o3)nc2s1	0.288 (inactive)
CC1(C)CCSC(/C=C/c2ccccc2)=N1	-1.21 (inactive)
Cc1ccccc1NC(=S)Nc1cccc([N+](=O)[O-])c1	0.705 (inactive)
CCC1=C/C(=C\c2ccc3c(c2)OCO3)C(=O)S1	-8.87 (active)
Cn1cnc(S(=O)(=O)Nc2ccc3c(c2)OCCO3)c1	1.1 (inactive)
Cc1nc2ccccc2n1CC(=O)N/N=C/c1cccnc1	0.307 (inactive)
CCCC(=O)N1c2ccccc2NC2=C(C(=O)CCC2)C1c1ccc(F)cc1 (stereo not given)	2.84 (active)
COc1cccc2sc(Nc3nc(C)c(C(C)=O)s3)nc12	16.2 (active)
S=C(NNC(=S)NC1CC2CCC1C2)NC1CC2C=CC1C2 (stereo not given)	0.801 (inactive)
Cc1cc(Nc2ccc(N3CCOCC3)cc2)c2cccc(C)c2n1	-2.79 (inactive)
